# Test results taken from PubChem BioAssay (NCI).
# The panel holds about 83,000 compounds, 20% with a hit somewhere; the sample as a whole holds those more often.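 How to read the values: 0–100, growth inhibition (40 = 60% inhibited); 0, no net growth; -100 to 0, cell death (-40 = 40% of starting cells died; -100 = all dead).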 A number with no mark means an inactive call. Active and inactive are the calls of the source. The calls were made as follows: active = growth percent below 10; inactive = the rest. *1 amine or outer side, *2 acyl side, *3 side chain or, on linkers, in order; H or OH if unused. Where a SMILES comes first, the peptide text is derived from it. Bridges are numbered along the chain shown (N, C = ends). Roman numbers before positions name the chains, in order. [ ]: non-standard residue; d: D form. Actinocin(1to9) = Cc1c2oc3c(C)ccc(C(=O)[*:2])c3nc-2c(C(=O)[*:1])c(N)c1=O; NMeV = CN[CH](C(=O)O)C(C)C; Sar = CNCC(=O)O
# Tests used:
# Assay in all cases: NCI-60 one-dose screen, 48 h (100 = growth as untreated, 0 = no growth, -100 = all killed)
# Conditions in all cases: 10 µM unless noted
# SR leukemia = tested on: SR leukemia
# RPMI-8226 leukemia = tested on: RPMI-8226 leukemia
# OVCAR-8 ovarian = tested on: OVCAR-8 ovarian
# OVCAR-4 ovarian = tested on: OVCAR-4 ovarian
# SK-OV-3 ovarian = tested on: SK-OV-3 ovarian
# IGROV1 ovarian = tested on: IGROV1 ovarian
# OVCAR-3 ovarian = tested on: OVCAR-3 ovarian
# HS 578T breast = tested on: HS 578T breast
# NCI/ADR-RES ovarian = tested on: NCI/ADR-RES ovarian
# OVCAR-5 ovarian = tested on: OVCAR-5 ovarian
SMILES,growth (SR leukemia),growth (RPMI-8226 leukemia),growth (OVCAR-8 ovarian),growth (OVCAR-4 ovarian),growth (SK-OV-3 ovarian),growth (IGROV1 ovarian),growth (OVCAR-3 ovarian),growth (HS 578T breast),growth (NCI/ADR-RES ovarian),growth (OVCAR-5 ovarian)
Oc1ccc(Cl)cc1Cc1cc(Cl)ccc1O,81.4%,-1.2% (active),20.9%,38.7%,84.8%,41.1%,9.92% (active),34.2%,4.47% (active),
COc1c(C)c2c(c(O)c1C/C=C(\C)CCC(=O)O)C(=O)OC2,14%,57.8%,11.9%,44.5%,45.2%,12.9%,34.4%,72%,31.2%,
Cc1ccc(/C=C2\CNC/C(=C\c3ccc(C)cc3)C2=O)cc1,-2.99% (active),-30.6% (active),,9.79% (active),30.5%,-71.2% (active),-58.5% (active),,-51.3% (active),-28.4% (active)
CCC(C)(O)Cc1ccc(Cl)cc1 (centres undefined),101%,,108%,103%,103%,114%,114%,108%,111%,111%
O=C(c1ccccc1)C(Br)[N+](=O)[O-] (centres undefined),5.17% (active),,83.9%,104%,79.9%,103%,101%,91.3%,101%,96.4%
COC1=CC(=O)c2c(O)c3c(c(O)c2C1=O)CC(C)(O)OC3 (centres undefined),14.3%,34.7%,,-12.8% (active),86.9%,,-0.531% (active),67.2%,-4.8% (active),35.4%
CCC(C)C(N)C(=O)NC(CC(N)=O)C(=O)NC(CC(C)C)C(=O)NC(CCCCN)C(=O)NC(C)C(=O)NC(CC(C)C)C(=O)NC(C)C(=O)NC(C)C(=O)NC(CC(C)C)C(=O)NC(C)C(=O)NC(CCCCN)C(=O)NC(CCCCN)C(=O)NC(C(=O)NC(CC(C)C)C(N)=O)C(C)CC (centres undefined),85.8%,74.7%,,95.2%,110%,102%,117%,,102%,166%
O=C1C=CC(=O)c2c(O)c(CO)c(CO)c(O)c21,83.3%,18.2%,,64.9%,109%,52.7%,98.3%,113%,97.2%,84.8%
CN(C)c1ccc(/C=C/c2sc3ccc4ccccc4c3[n+]2C)cc1,-30.7% (active),,-31.1% (active),-19.9% (active),-23.7% (active),-11.2% (active),-63% (active),-29.1% (active),34%,-27.3% (active)
C1=C(c2ccccc2)c2ccccc2C1,93.6%,,114%,105%,109%,101%,106%,95.2%,101%,92%
COc1ccc2c(c1OC)OCC(CN(C)C)C2=O (centres undefined),78.2%,-40.8% (active),,-50.8% (active),108%,93.3%,92.4%,106%,106%,92.9%
"CCC(C)C1NC(=O)C(NC(=O)c2c3nc4c(C(=O)NC5C(=O)NC(C(C)CC)C(=O)N6CCCC6C(=O)N(C)CC(=O)N(C)C(C(C)C)C(=O)OC5C)ccc(C)c4oc-3c(C)c(=O)c2N)C(C)OC(=O)C(C(C)C)N(C)C(=O)CN(C)C(=O)C2CCCN2C1=O (centres undefined) (I: TIP[Sar][NMeV] / II: TIP[Sar][NMeV]; ester I:1-I:C, II:1-II:C; linker I:N-II:N via Actinocin(1to9); configuration not given here)",5.31% (active),-18.8% (active),,-1.07% (active),18.2%,-32.4% (active),1.47% (active),,-42.7% (active),-76.6% (active)
O=C1Nc2ccc(Br)cc2C1=O,81.9%,,100%,93.2%,93.9%,97.9%,90.5%,95.7%,108%,103%
CCCCCCCCCCCCCCCC[N+]1(C)CCCC1c1cccnc1 (centres undefined),42.7%,,38.4%,47.1%,60.5%,42.3%,38.3%,80.2%,87.8%,48.4%
O=C1C=CC(=O)N1c1ccccc1,45.2%,,99.5%,,109%,105%,1.28% (active),103%,97.7%,96.4%
Cc1cc(C(=C2C=CC(=Nc3ccccc3)C=C2)c2ccc(Nc3ccccc3)cc2)ccc1N,9.34% (active),,-59.3% (active),-74.2% (active),-64.8% (active),-26.9% (active),-93.7% (active),,-46.7% (active),-60% (active)
CCCCCCCCCCCC[S+](C)CC(=O)[O-] (centres undefined),,26.6%,45.5%,48.1%,41.3%,12.8%,57.6%,36.7%,99.8%,56.5%
O=C(Nc1ccc(Cl)c(Cl)c1)Nc1ccccc1O,87%,,67.1%,67.1%,89.2%,72.7%,79.6%,106%,63.8%,98.7%
COC(=O)[C@]1(C)CCC[C@]2(C)c3ccc(C(C)C)cc3C(=O)[C@@H](Br)[C@@H]12,65.6%,,77.9%,82.3%,96.9%,111%,95.4%,98%,96.7%,113%
O=C(CCl)N(c1ccccc1)c1ccccc1,101%,,96.3%,111%,114%,115%,109%,102%,108%,117%
Oc1ccc(Nc2ccc3ccccc3c2)cc1,50.4%,,59.8%,60.2%,89.3%,58.1%,69.8%,87.6%,41.8%,71.5%
COC1CC(C)C(OC)c2cc(O)cc(c2O)NC(=O)/C(C)=C/C=C\C(C)C(OC(N)=O)/C(C)=C\C(C)C1OC (centres undefined),-5.85% (active),,,-39.9% (active),16.1%,-0.486% (active),20.2%,,-67.2% (active),27.2%
O=C1C=CC(=O)N1c1ccc(O)cc1,91.7%,,109%,103%,106%,,119%,118%,106%,105%
Cc1ccc(Nc2ccc(O)c3c2C(=O)c2c(O)ccc(Nc4ccc(C)cc4)c2C3=O)cc1,108%,,91.4%,111%,108%,,113%,103%,107%,106%
S=c1[nH]c2cc(Cl)ccc2s1,106%,,103%,106%,102%,105%,102%,,105%,98.6%
NC(=S)N/N=C\c1nccc2c(C(F)(F)F)cccc12,-28.6% (active),,11.1%,,11.4%,4.12% (active),15.3%,54.3%,0.716% (active),36%
Cc1cc(I)nc2ccccc12,107%,,107%,112%,109%,104%,130%,,109%,100%
O=[N+]([O-])c1ccc2c(c1)Cc1ccccc1-2,91.4%,,98.9%,97.3%,112%,94.7%,103%,102%,99%,91.3%
NC(=Nc1nc(-c2ccccn2)cc2ccccc12)c1ccccn1,6.67% (active),,,27.1%,19.7%,-9.19% (active),29.3%,,-31.2% (active),-15.7% (active)
CN(C)c1ccc2cc3c(cc2c1)Oc1ccccc1N3.[Cl][Zn][Cl],12.5%,,70.2%,64%,106%,78.5%,17.6%,106%,86.2%,
